# Most compounds without a hit are left out; they make up all but 15% or so of the library.
# VP16 counter: Gal4-VP16 reporter inhibition counter-screen. hit rate 3.5% among 310,000. Drosophila S2 Gal4-VP16 UAS-luciferase, luminescence, 20 h. AID 2546. Potency, µM (doses to about 53.6 µM), for the others: at the top dose activity, negative = inhibition, hits mostly inhibitors;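 also: Gal4-VP16 expression switched on by copper sulfate through the metallothionein promoter; nearly all actives have a fitted effect of over 50% in size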
# 12-LOX inh: inhibitors of human 12S-lipoxygenase ALOX12. P18054. purified 12hLO, xylenol orange hydroperoxide absorbance. Potency, µM (highest dose often 108 µM), for the others: top-dose activity change, negative = inhibition, actives largely listed as inhibitors. hit rate 1.1% among 580,000. AID 1671190
# Target sequence (P18054 whole entry, looked up): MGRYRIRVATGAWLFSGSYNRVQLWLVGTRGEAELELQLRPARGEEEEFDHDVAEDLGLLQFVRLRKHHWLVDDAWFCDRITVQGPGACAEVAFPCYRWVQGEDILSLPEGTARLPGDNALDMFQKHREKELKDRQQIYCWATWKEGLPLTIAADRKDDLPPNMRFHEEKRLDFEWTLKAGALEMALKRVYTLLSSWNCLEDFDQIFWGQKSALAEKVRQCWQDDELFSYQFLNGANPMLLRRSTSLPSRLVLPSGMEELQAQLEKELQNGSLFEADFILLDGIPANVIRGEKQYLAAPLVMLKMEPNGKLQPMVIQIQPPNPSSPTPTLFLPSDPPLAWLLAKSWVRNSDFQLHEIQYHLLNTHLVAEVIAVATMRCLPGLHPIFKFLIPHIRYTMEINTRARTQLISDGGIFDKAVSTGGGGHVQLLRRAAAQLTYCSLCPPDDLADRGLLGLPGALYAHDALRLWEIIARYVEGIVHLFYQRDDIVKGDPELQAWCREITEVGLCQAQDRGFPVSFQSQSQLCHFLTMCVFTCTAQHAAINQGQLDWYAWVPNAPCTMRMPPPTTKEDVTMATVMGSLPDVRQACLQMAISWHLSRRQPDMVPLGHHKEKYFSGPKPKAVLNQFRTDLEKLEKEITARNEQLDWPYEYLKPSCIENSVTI
#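 Purified human 12hLO (150 nM final) in 25 mM Hepes, 0.01% Triton X-100, pH 7.0 was preincubated 15 min at room temperature with compound. Then 40 uM arachidonic acid was added, 30 min. Hydroperoxide was read by Fe-XO absorbance ratio 573/405 nm.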
# ELG1 DNA repair: inhibitors of ELG1-dependent DNA repair in HEK293T cells | HEK293T ELG1-luciferase reporter, luminescence, 16 h; DNA damage induced by 5-fluorouridine | Potency, µM (series often up to 46.1 µM), for the others: top-dose activity change, negative = inhibition, most hits filed as inhibitors | hit rate 2.3% among 330,000 | AID 504467; also: nearly all actives have a fitted effect of over 55% in size
#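 Overnight (16 hr) co-exposure of 2,000 cells/well to 5-fluorouridine and compound at 37 °C preceded detection. Luciferase was quantified via ONE-Glo luminescence; loss of signal denotes inhibition.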
# DT40 TDP1 no CPT: qHTS for Inhibitors of human tyrosyl-DNA phosphodiesterase 1 (TDP1): qHTS in cells in absence of CPT; DT40 Tdp1-/- hTDP1 cells, no CPT, ATP luminescence, 48 h; Potency, µM (highest dose often 46.2 µM), inactives show at the top dose activity change, negative = growth inhibition, usual class: inhibitors; hit rate 15% among 420,000; also: nearly all actives have a fitted effect of over 55% in size
#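 Growth kinetics read by CellTiter-Glo luminescence after ≥48 hr at 37 °C. Cells: DT40 Tdp1-/- stably carrying human TDP1, 400 per well, compound exposure in the absence of CPT (DMSO vehicle).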
# RORgamma inh: blocks mouse ROR gamma transcriptional activity. P51450. Drosophila S2 Gal4-RORgamma UAS-luciferase reporter, 20 h. Potency, µM (doses to about 53.6 µM), for inactives: top-dose activity change, negative = inhibition, most hits filed as inhibitors. hit rate 5.4% among 310,000. AID 2551; also: nearly all actives have a fitted effect of over 60% in size
#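 Drosophila S2 cells stably expressing Gal4-DBD/mouse RORγ fusion under metallothionein promoter plus UAS-luciferase; compound 1 h, then 700 uM CuSO4 induction for 20 h at ambient temperature; inhibition read as reduced luminescence.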
# TDP1 cell CPT: growth inhibition of DT40 Tdp1-/-;hTDP1 cells with camptothecin (screen for TDP1 inhibitors); hit rate 12% among 420,000; AID 686979; Potency, µM (titrated, usually from 46.2 µM), inactives show top-dose activity change, negative = growth inhibition, usual class: inhibitors; chicken DT40 Tdp1-/-;hTDP1 cells + 20 nM CPT, ATP luminescence, 48 h; also: nearly all actives have a fitted effect of over 55% in size
#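 Chicken DT40 Tdp1-/- cells stably complemented with human TDP1 were seeded at 400 cells/well in medium containing 20 nM camptothecin, exposed to pin-transferred compounds, and grown at 37 °C for at least 48 hr. Viability was read as ATP luminescence.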
# The depositor's hits bear a star; ? = inconclusive; nt = no result shown; [ ] = another dose, or the depositor's remark. Calls follow the shape of the dose curve; as a rule, active = well fitted curve in the direction sought with a large enough effect; inconclusive = small, poorly fitted or top-dose-only effect, or another doubt; inactive = no such curve, though single readings can be large; an effect the other way counts as inactive or inconclusive. % is scaled to controls: 0 for no effect and ±100 for the full control effect; potency is read from the fitted curve at half-maximal effect.
SMILES,VP16 counter,12-LOX inh,ELG1 DNA repair,DT40 TDP1 no CPT,RORgamma inh,TDP1 cell CPT
O=C1c2cccc3c([N+](=O)[O-])ccc(c23)C(=O)N1O,12.6µM*,-11.1%,13.4%,2.31µM*,?,2.06µM*
Cn1nc(-c2ccc(Cl)cc2)c2cc(C(=O)N3CCN(c4ccccn4)CC3)sc21,12.6µM*,nt,?,5.8µM*,17.7%,5.8µM*
CN(C)c1ccc(/C=C/c2sc3ccccc3[n+]2Cc2ccccc2)cc1,nt,nt,nt,0.1µM*,nt,0.112µM*
O=C(/C=C/c1ccc(Cl)cc1)N(c1ccccn1)C1CCCCC1,-9.9%,-15.1%,?,20.6µM*,30.1%,?
COCCOc1ccc2c(n1)CCN(C(=O)Nc1ccc(C)c(C)c1)C2,nt,-9.5%,nt,nt,nt,nt
Cc1ccc2c(c1)sc1nc(=O)n(-c3ccc(Cl)cc3)c(=O)n12,10.3%,-15.4%,28.3%,-16.6%,9.9%,-8.8%
CC(C)c1ccccc1NC(=O)C1CC2CCC1C2 (stereo not drawn),nt,-3.0%,nt,nt,nt,nt
CCOc1ccc(N=C/C=C/c2ccccc2)c(O)c1,2.6%,?,?,18.4µM*,-12.1%,18.4µM*
CN(Cc1ccc(Cl)c(Cl)c1)C(=O)c1ccccc1SCC(=O)N1CCCC1,nt,-4.8%,?,20.6µM*,nt,?
CCN(CC)C(CNC(=O)c1nn(C)c(=O)c2ccccc12)c1ccccc1 (stereo not drawn),nt,40.1%,nt,nt,nt,nt
COc1cc(Br)cc(-c2nc3c(c(=O)[nH]c(=O)n3Cc3ccccc3)n2C)c1O,-18.4%,0.0%,-7.3%,23.1µM*,19.2%,16.4µM*
Cc1cc(-c2ccccc2)n2ncc(-c3ccccc3)c2n1,10µM*,18.5%,?,-22.3%,?,-17.0%
COc1ccc(N2C(=O)CS(=O)(=O)C23C(=O)N(Cc2ccccc2)c2ccccc23)cc1 (stereo not drawn),nt,-8.3%,nt,?,nt,-28.7%
Cc1ccc(-c2onc(C)c2C)cc1S(=O)(=O)N1CCOc2ccc(Cl)cc21,nt,2.1%,nt,14.6µM*,nt,?
COc1ccc(CNC(=O)c2ccc3ccccc3n2)cc1OC,?,-20.1%,16.4µM*,?,?,?
CC1=Nc2cc(C(=O)NCC3CCCO3)ccc2Sc2ccc(C)cc21 (stereo not drawn),5.6%,0.0%,-0.5%,0.92µM*,-23.1%,0.581µM*
COc1ccc(C)cc1NC(=O)c1cc(=O)[nH]c2ccccc12,nt,-38.1%,nt,nt,nt,nt
O=C(CCc1ncc(-c2ccccc2F)o1)Nc1ccc(Cl)cc1F,nt,18.7%,nt,nt,nt,nt
COc1ccc(C(=O)C2CCN(C(=S)Nc3ccc(F)cc3)CC2)cc1,2.8%,-12.6%,?,-13.4%,-6.6%,-28.4%
CCc1cc(NCC(O)CN2CCCCC2)ncn1 (stereo not drawn),nt,3.9%,nt,nt,nt,nt
CCN(CC)S(=O)(=O)c1ccc(-c2nnc(SCC(=O)Nc3nc(C)cs3)o2)cc1,-28.1%,6.1%,-15.9%,-21.3%,?,?
O=C(Nc1ccc(Cl)cc1)C1CC2CCC1C2 (stereo not drawn),nt,-10.5%,nt,nt,nt,nt
Cn1nc(C(=O)N2CCC3(CCCNC3)C2)c2ccccc21 (stereo not drawn),nt,16.6%,nt,nt,nt,nt
CCn1c(SCc2ccc(Cl)cc2Cl)nc2nc3c(cc2c1=O)CCCC3,6.0%,-0.9%,-4.5%,?,7.08µM*,?
CCCCNC(=O)C[C@@H]1C[C@@]2(C(=O)OC)CC(C)(C)CC=C2N(Cc2ccccc2)C1=O,nt,-5.8%,nt,?,nt,?
SMILES,VP16 counter,12-LOX inh,ELG1 DNA repair,DT40 TDP1 no CPT,RORgamma inh,TDP1 cell CPT
CCN(CC)S(=O)(=O)c1cccc(C(=O)N[C@H](C(=O)NCc2ccccc2F)C(C)C)c1,3.4%,3.1%,?,?,6.1%,?
CC(C)C[C@H](NC(=O)c1nc[nH]c1C(=O)NCC(=O)OCc1ccccc1)C(=O)OCc1ccccc1,?,-0.4%,?,?,-23.7%,?
CC1(C)[C@H](Cc2cc(-c3ccc(F)cc3)on2)C[C@@H]1NC1CCOCC1,nt,11.6%[176 µM],nt,nt,nt,nt
COc1ccccc1CNC(=O)c1cnc2sc(N3CCCCC3)nn2c1=O,nt,-23.5%,nt,23.1µM*,nt,?
CC(C)(C)c1nnc2sc(SCC(=O)N3CCCc4ccccc43)nn2c1=O,-7.3%,0.0%,-10.0%,23.1µM*,-1.1%,?
N#Cc1nc(Cc2ccccc2)oc1NCc1cccnc1,16.9%,394.9%,14.8%,-14.5%,?,-2.8%
C[C@H](CO)N1C[C@H](C)[C@@H](CN(C)Cc2ccccc2)Oc2c(NS(=O)(=O)c3ccc(F)cc3)cccc2C1=O,nt,-1.3%,15.6%,-5.4%,nt,-0.3%
CCS(=O)(=O)c1cc([N+](=O)[O-])c(Sc2ccccc2NC(C)=O)s1,?,14.1µM*,?,5.17µM*,?,3.26µM*
COc1cccc(-c2nnc(-c3ccc(C)o3)o2)c1,?,-1.7%,?,-10.6%,11.2µM*,7.2%
CCCCc1cc(=O)oc2cc(OC(C)C(=O)NCc3cccnc3)ccc12 (stereo not drawn),nt,-2.9%,nt,nt,nt,nt
Cc1ccc(C(=O)Nc2cccc(-c3nc(CNC(=O)c4ccc(F)cc4Cl)c(C)o3)c2)s1,nt,5.8%,nt,0.3%,nt,10.4%[9.04 µM]
CC(=O)c1cccc(NC(=O)C23CC4CC(CC(C4)C2)C3)c1,nt,13.8%,nt,nt,nt,nt
CC(C)CC(=O)N1C[C@@H](Oc2cccnc2)C[C@H]1C(=O)NC1CC1,nt,0.4%,nt,nt,nt,nt
CC(C)N(C(=S)Nc1cc(S(=O)(=O)N2CCOCC2)ccc1Cl)c1ccccc1,-4.1%,-28.3%,?,?,1.7%,-20.3%
O=C(CNS(=O)(=O)c1ccccc1)OCC(=O)c1ccc([N+](=O)[O-])cc1,?,-13.8%,5.7%,?,-9.9%,20.6µM*
COc1ccc2c(ccn2CCNC(=O)Cn2nc3c(cc2=O)CCCC3)c1,nt,19.2%,nt,nt,nt,nt
CCN(C(=O)C1CCN(S(=O)(=O)c2cc(Br)cc3c2N(C(C)=O)CC3)CC1)c1cccc(C)c1,nt,-21.4%,nt,23.1µM*,nt,?
O=C(CSc1nnc(NCc2ccc(F)cc2)s1)Nc1ccnn1C1CCCC1,nt,1.4%,nt,nt,nt,nt
O=C1C=CN2CCOCC2C1 (stereo not drawn),nt,2.5%,?,-2.7%,nt,5.1%
COc1ccc(C(=O)c2c3ccc([N+](=O)[O-])cc3[n+]([O-])n2CCCC(N)=O)cc1,nt,?,-19.9%,20.6µM*,nt,9.2µM*
CC(/C=C/C=C/c1ccccc1)=N\NC(=O)C1CC1c1ccc(C(C)(C)C)cc1 (stereo not drawn),nt,6.5%,nt,nt,nt,nt
COc1ccc(CNCCc2ccc([N+](=O)[O-])cc2)c(OC)c1OC,1.3%,7.94µM*,-16.5%,20.6µM*,-15.4%,6.51µM*
O=C1NC(Cc2ccccc2)c2nc3ccc(F)cc3c(=O)n2-c2cc3ccccc3cc21 (stereo not drawn),nt,-38.6%,nt,5.17µM*,nt,5.17µM*
